From PubChem
An excerpt weighted towards active compounds, which were near 19% of everything screened.
TDP1 cell CPT: qHTS for Inhibitors of human tyrosyl-DNA phosphodiesterase 1 (TDP1): qHTS in cells in presence of CPT; chicken DT40 Tdp1-/-;hTDP1 cells + 20 nM CPT, ATP luminescence, 48 h; Potency, µM (highest dose often 46.2 µM), for inactives: top-dose activity change, negative = growth inhibition, most hits filed as inhibitors; actives 12% (n = 420,000); note: potency is the fitted concentration of half-maximal effect; nearly all actives have a fitted effect of over 55% in size
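Chicken DT40 Tdp1-/- cells complemented with human TDP1, 400 cells/well, exposed to compounds plus 20 nM camptothecin for at least 48 h at 37 C; viability read as ATP content by CellTiter-Glo luminescence.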
DT40 TDP1 no CPT: qHTS for Inhibitors of human tyrosyl-DNA phosphodiesterase 1 (TDP1): qHTS in cells in absence of CPT; AID 686978, 2013; Potency, µM (series often up to 46.2 µM), for the others: at the highest dose activity change, negative = growth inhibition, actives largely listed as inhibitors; actives 15% (n = 420,000); DT40 Tdp1-/- hTDP1 cells, no CPT, ATP luminescence, 48 h; note: potency is the fitted concentration of half-maximal effect; nearly all actives have a fitted effect of over 55% in size
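A cellular qHTS used chicken DT40 cells lacking endogenous Tdp1 but carrying stably transfected human TDP1. Compounds were applied without camptothecin, and cell growth kinetics were judged by ATP-dependent luminescence after ≥48 hr.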
IL1B secr inh: qHTS for Inhibitors of Inflammasome Signaling: IL-1-beta AlphaLISA Primary Screen; THP-1 LPS/ATP IL-1B secretion, AlphaLISA, 16 h; active compounds read low; activity change, % at 57.5 µM; actives 4.7% (n = 360,000); in the data active = activity change below about -50%; inconclusive = mostly about -30% to -49%
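THP-1 cells pretreated 1 hr with compounds (up to 57.5 uM final), then stimulated with LPS (250 ng/mL final) plus ATP (1.25 mM final); secreted IL-1B measured by AlphaLISA after 16 hr, decreased signal indicating inhibition.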
HT1080-NT tox: qHTS for induction of synthetic lethality in tumor cells producing 2HG: qHTS for the HT-1080-NT fibrosarcoma cell line; actives 1.6% (n = 360,000); AID 686970, 2013; HT-1080-NT fibrosarcoma viability, CellTiter-Glo ATP luminescence, 48 h; Potency, µM (titrated, usually from 46.1 µM), for inactives: top-dose activity, negative = less viability, actives largely listed as cytotoxic;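 note: NT is the 2HG producing partner of a matched IDH1 knockdown line; potency is the fitted concentration of half-maximal effect; 0% = DMSO-treated cells and -100% = media-only wells without cells; nearly all actives have a fitted effect of over 55% in size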
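750 cells/well, RPMI + 5% FBS; 2 h settle, compound pin-transfer, 48 h at 37 degrees C. CellTiter-Glo 10 min RT, luminescence. Normalized to DMSO and media-only wells.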
HT1080 IDH1KD tx: qHTS for induction of synthetic lethality in tumor cells producing 2HG: qHTS for the HT-1080-IDH1KD cell line. Potency, µM (top dose mostly 46.1 µM), inactives show top-dose activity, negative = toxicity, hits mostly cytotoxic. HT-1080 IDH1 knockdown viability, ATP luminescence, 48 h. AID 686971, 2013. actives 2% (n = 360,000);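 note: potency is the fitted concentration of half-maximal effect; 0% = DMSO wells and -100% = cell-free medium wells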
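Assay cells: HT-1080 with IDH1 knockdown, 750 per well, RPMI/5% FBS. Exposure: 48 h at 37 °C following 2 h pre-incubation. Read: CellTiter-Glo luminescence; fitted concentration-response, curve class assigned.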
Active calls of the source: *; ? = inconclusive; . = no result shown; [ ] = another dose, or the depositor's remark. Unless noted, calls come from the whole dose curve; as a rule, active = well fitted curve in the direction sought with a large enough effect; inconclusive = small, poorly fitted or top-dose-only effect, or another doubt; inactive = no such curve, though single readings can be large; an effect the other way counts as inactive or inconclusive. Unless noted, % is set by controls: 0 for no effect and ±100 for the full control effect.

SMILES	TDP1 cell CPT	DT40 TDP1 no CPT	IL1B secr inh	HT1080-NT tox	HT1080 IDH1KD tx
COc1ccc(CC(=O)Nc2ccc(S(=O)(=O)N(C)C3CCN(C)CC3)cc2)cc1	?	-11%	15	3%[9.24 µM]	-4%
CCc1ccc(NC(=O)CN(c2ccc(C)cc2)S(=O)(=O)c2cccs2)cc1	-17%	-19%	.	.	.
Cc1cc(Br)cc(C)c1OCCCCN(C)C	29µM*	?	-21	?	?
O=C(O)c1ccc2ncc(NC(=O)c3ccc(F)cc3)c(=O)n2c1	-7%	-1%	7	-11%	-20%
CC(=O)c1ccc(N2CCN(S(=O)(=O)c3c(C)nc4sc(C)cn4c3=O)CC2)cc1	4%	-11%	.	.	.
CCOc1ccc(NCc2cccn2-c2nnc(N3CCC(C(=O)NCc4ccccc4Cl)CC3)s2)cc1	-91%	12µM*	.	.	.
CC1=C(c2ccc(Cl)cc2)S(=O)(=O)N=C1N1CCN(c2cccc(C(F)(F)F)c2)CC1	8.2µM*	21µM*	.	.	.
CCc1ccc(OCC(O)Cn2c(N3CCCCC3)nc3c2c(=O)[nH]c(=O)n3C)cc1 (stereo unspecified)	?	?	53	-1%	0%
Cn1cc(C(=O)N/N=C/C(Br)=C/c2ccccc2)ccc1=O	3.3µM*	2.3µM*	?	21µM*	?
CC(C)=CCc1c2c(c3occ(-c4ccc(O)c(O)c4)c(=O)c3c1O)C=CC(C)(C)O2	1.3µM*	1.5µM*	-62*	?	?
COc1ccc2[nH]cc(CCNc3ncncc3-c3ccoc3)c2c1	4.6µM*	7.3µM*	.	.	.
Cc1nc(N)sc1C(=O)N/N=C/c1ccc([N+](=O)[O-])cc1	-8%	-14%	1	3%	15%
COc1ccc2nc(SCC(=O)N(C)C3CCCCC3)[nH]c2c1	-16%	-5%	-13	4%	2%
O=C(CCNC(=O)c1ccc(Br)cc1)NCc1ccncc1	4%	-7%	11	11%	10%
COc1ccc(-c2noc(CN(C)S(=O)(=O)c3ccc(Cl)cc3)n2)cc1OC	?	?	7	-15%	-27%
Cc1cccc(N(CC(O)Cn2c3ccccc3c3ccccc32)S(=O)(=O)c2ccc(F)cc2)c1 (stereo unspecified)	21µM*	8.2µM*	.	.	.
CCOc1ncccc1C(=O)NNC(=O)c1csc(N2CCOCC2)n1	26µM*	?	-30	-13%	-22%
N#CC1=C(N)Oc2c(ccc3cccnc23)C1c1cccnc1 (stereo unspecified)	5.8µM*	5.2µM*	62	7.3µM*	8.2µM*
Cc1ccc(NC(=O)Nc2nnc(N(C)C3CCCCC3)s2)c(Cl)c1	16µM*	?	.	.	.
CC(=O)Nc1cc(-c2cccc(C)c2)cn2c(-c3ccc(S(C)(=O)=O)cc3)cnc12	15µM*	12µM*	-57*	-8%	-25%
CN(C)S(=O)(=O)c1cccc(NC(=O)COC(=O)c2cn(-c3ccccc3)nc2-c2ccccc2)c1	?	21µM*	-21	-6%	0%
O=C(Nc1ccc(Oc2ccccc2)cc1)C1CCN(c2c3c(nc4ncnn24)CCC3)CC1	15µM*	18µM*	-91*	-26%	-9%
O=C(c1ccccc1)n1c(=O)cc[nH]c1=O	-5%	-5%	0	5%	0%
CCCN1CCN(C(=O)Cn2nc(CC)n3c(cc4sccc43)c2=O)CC1	7%	1%	-18	12%	8%
Cc1ccccc1N(C(=O)CCC(=O)Nc1ccccn1)C(C(=O)NC(C)C)c1ccc(F)cc1 (stereo unspecified)	12%	-26%	-12	1%	-4%
SMILES	TDP1 cell CPT	DT40 TDP1 no CPT	IL1B secr inh	HT1080-NT tox	HT1080 IDH1KD tx
Cc1cc(C)n(Cc2cccc(C(=O)NCC3Cc4cccc(-c5ncccn5)c4O3)c2)n1 (stereo unspecified)	1%[9.04 µM]	-29%	.	.	.
COC(=O)[C@@]12C[C@@H](CC(=O)N3CCN(C(=O)C4CC4)CC3)C(=O)N(Cc3cccc4ccccc34)C1=CCC(C)(C)C2	?	21µM*	-12	?	?
S=C(NCc1ccccc1)N1CCN(c2cccc(Cl)c2)CC1	-12%	?	-72*	-15%	-4%
O=C(Nc1cccc(-c2nc3ncccc3o2)c1)c1cc2ccccc2o1	21µM*	23µM*	25	-17%	-14%
O=C1OC(/C=C/c2ccc(Cl)cc2)=NC/1=C/c1ccco1	-21%	-3%	14	2%	7%
COc1cc(OC)c(NS(=O)(=O)c2cc3c(cc2C)N(C(C)=O)CCO3)cc1Cl	-24%	?	.	.	.
Cc1nc(C)c(-c2ccc(SCC(=O)Nc3ccc(F)cc3F)nn2)s1	?	?	0	-1%	-1%
COc1ccc(C(=O)Nc2ccc(N3CCN(C)CC3)cc2)cc1OC	5%	-29%	-81*	-3%	4%
CN(C)S(=O)(=O)c1ccc(C(=O)NCCSc2ccccc2)cc1	-20%	?	-7	-5%	-10%
COc1cc(NC(=O)Cn2nc(C(F)(F)F)c3c2CCCC3)c(OC)cc1Cl	21µM*	16µM*	.	.	.
CC1CC(C)CN(S(=O)(=O)c2ccccc2[N+](=O)[O-])C1 (stereo unspecified)	13µM*	13µM*	-13	10%	3%
Cc1ccsc1C(=O)N1CCN(S(=O)(=O)c2cccc(F)c2)CC1	-8%	-20%	-5	-1%	3%
Cc1onc(-c2ccccc2)c1C(=O)N/N=C/c1ccc([N+](=O)[O-])s1	16µM*	13µM*	-13	-8%	?
O=C(CNC(=O)Cc1ccccc1)NCC(=O)N1CCN(C(c2ccccc2)c2ccccc2)CC1	-16%	?	3	-2%	-1%
O=C1CCC([N+](=O)[O-])C(c2ccc(Cl)cc2)N1 (stereo unspecified)	-3%	-6%	-17	7%	14%
CCCOc1ccc(C2C(C(=O)c3ccc(C)o3)=C(O)C(=O)N2Cc2ccco2)cc1OCC (stereo unspecified)	?	23µM*	-5	14%	1%
CCCCn1cnc2cc(NCc3cccc(OC)c3O)ccc21	3%	-5%	?	8%	-1%
COc1ccc(OCCCn2cc(/C=C3/C(=N)N4C=C(C)SC4=NC3=O)c3ccccc32)cc1	?	7.3µM*	19	5%	4%
COC(=O)Cc1c(C)c2ccc(OCC(=O)N3CCCC(C)C3)c(C)c2oc1=O (stereo unspecified)	26µM*	?	-4	-24%	-6%
O=C(NN1CCCC1)NS(=O)(=O)c1ccc(Cl)cc1	8%	-13%	.	.	.
CC(C)CNC(=O)c1cccc(NC(=O)COc2ccc([N+](=O)[O-])cc2)c1	13µM*	23µM*	-8	-17%	-27%
Cc1ccc(S(=O)(=O)Nc2ccc(Nc3nccn4c(-c5cccc(OC(F)(F)F)c5)cnc34)cc2)cc1	18µM*	12µM*	-26	18µM*	?
Cc1c(C(C)O)nnn1-c1nonc1N (stereo unspecified)	-7%	-17%	-9	24%	17%
